The results in this text go back to PubChem BioAssay (NCI).

This is part of a sample that, as a whole, favours compounds with a hit. Of some 83,000 tested, about 20% had one in any assay.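 96-well plates, one dose, 48 hours. Percent growth reported; active if below 10.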 A number with no mark means an inactive call. Active and inactive are the calls of the source.

The subject of the first assay is ACHN renal. Kind of assay: NCI-60 one-dose screen, 48 h (100 = growth as untreated, 0 = no growth, -100 = all killed). To be noted: 10 µM unless noted.
Turning to `C[C@@H]1C[C@H]2C(=O)O[C@@H](C)C(NC(=O)[C@H](Cc3cc(F)cc(F)c3)NC(=O)Nc3ccc(Cl)cc3F)C(=O)N3CCC[C@H]3C(=O)N3CCCC[C@H]3C(=O)N[C@@H](CO)C(=O)N2C1` (stereo partly drawn), the growth was 31.9%.

For the compound `CC(=O)O[C@@H]1C(=O)N(c2cnccn2)[C@H]1c1ccccc1[N+](=O)[O-]`, the growth is 21.1%.

As to `C=C1CC[C@@H]2[C@]3(C)COC(c4ccccc4)O[C@@H]3CC[C@@]2(C)[C@@H]1C/C=C1/C(=O)OC[C@H]1O` (stereo partly drawn), the growth was 100%.

`Nc1nc(-c2cccc([N+](=O)[O-])c2)c(N=Nc2cccc([N+](=O)[O-])c2)s1`: the growth is 11.5%.

As to `Nc1cc(F)ccc1NC(=O)c1ccc(NC(=O)C/C=C/c2cccnc2)cc1`, the growth was 55.9%.

On to `CCc1nn2c(C)cc(C)nc2c1Cc1ccc(/C=C/CN2CCN(CCOCCOCCN3CCN(C/C=C/c4ccc(Cc5c(CC)nn6c(C)cc(C)nc56)cc4)CC3)CC2)cc1`, for which the growth was 1.5% (active).

In the case of `COc1ccc(NC(=O)CSc2nnc(-c3ccc4nc(-c5ccccc5)[nH]c4c3)o2)cc1`, the growth was 102%.

As for `COc1ccc(N2C(=O)c3cc(Cl)ccc3NC2SCc2ccccc2)cc1` (stereo not drawn), the growth is 101%.

Regarding `O=C(CSc1nc2ccccc2c(=O)n1-c1ccccc1)Nc1ccc(-c2nc3ccc([N+](=O)[O-])cc3[nH]2)cc1`, the growth is 88.2%.

Consider `O=C(NCCn1ccnc1)c1ccc(-c2nc3ccc4[nH]ncc4c3c3c2CCCC3)cc1`, for which the growth is 88.4%.

On to `CCCC(=O)NC(c1cccnc1)c1cc(C(C)(C)C)c2cccnc2c1O` (stereo not drawn), for which the growth is 12.1%.

In the case of `NC(N)=Nc1ccc(Oc2cccc(Nc3ccc(Cl)cc3)c2)cn1`, the growth is 30.9%.

For the compound `O=C(CN1CCN(c2cc(=O)[nH]c3ccc(F)cc23)CC1)Nc1ccc(Cl)cc1`, the growth was 57%.

For the compound `C=C(C=O)[C@@H]1CC[C@]2(C)[C@H](C(=O)C=C3[C@H]4C[C@](C)(C(=O)OC)CC[C@]4(C)CC[C@]32C)[C@@]1(C)CCC#N`, the growth is -12.5% (active).

In a further assay the test system is CAKI-1 renal. The assay is described as above. The note with it: 10 µM unless noted.
On to `Cc1ccc(NC(=O)c2ccc(CN3CCN(C)CC3)cc2)cc1Oc1ccc(-c2[nH]nc3ncnc(N)c23)cc1`, for which the growth was 92.5%.

`CCCn1cnc2c(c1=N)C(c1ccc(Cl)cc1)c1sc3c(C)cccc3c1O2` (stereo not drawn): the growth was 29.8%.

On to `C=C(C=O)[C@@H]1CC[C@]2(C)[C@H](CC=C3[C@H]4[C@@H](C)[C@H](C)CC[C@]4(C(=O)OC)CC[C@]32C)[C@@]1(C)CCC#N`, for which the growth was 3.89% (active).

As for `Cc1occc1-c1nc2s/c(=C/c3ccc(-c4cc(C(F)(F)F)ccc4Cl)o3)c(=O)n2n1`, the growth is 89.2%.

On to `C[C@H]1c2[nH]c3ccccc3c2C[C@H]2C(=O)N(CCCCCCC(=O)NO)CC(=O)N21`, for which the growth is 87.8%.

Consider `COc1ccc(-c2cc(-c3ccc(Cl)cc3)c(C#N)c(=O)n2Cc2ccc(C(=O)O)cc2)cc1`, for which the growth was 70.3%.

Consider `O=C1[C@H]2Cc3c([nH]c4ccccc34)[C@@H](c3ccc(Cl)cc3)N2C(=O)CN1C1CCN(Cc2ccccc2)CC1`, for which the growth is 38%.

For `COc1cc(-c2nn(C(C)(C)C)cc2-c2ccnc(NCCCNS(=O)(=O)c3ccc(C)cc3)n2)ccc1Cl`, the growth was 27.4%.

Consider `CCCCNNC(=O)c1ccc(-c2cccc(F)c2F)cc1`, for which the growth was 30.9%.

As for `CC1(C)CC[C@]2(C(=O)N3CCOCC3)CC[C@]3(C)C(=CC[C@@H]4[C@@]5(C)C/C(=C/c6ccccn6)C(=O)C(C)(C)[C@@H]5CC[C@]43C)[C@@H]2C1`, the growth is 28.9%.

For the compound `O=S(=O)(NCCNc1nccc(-n2cnc3ccccc32)n1)c1ccc(Br)cc1`, the growth was 81.5%.

For the compound `CC1(C)CC[C@]23CC[C@]4(C)[C@H](CC[C@@H]5[C@@]6(C)CCCN(CO)C(C)(C)[C@@H]6CC[C@]54C)[C@H]2[C@H]1OC3`, the growth is 62.1%.

Consider `O=C1[C@H]2Cc3c([nH]c4ccccc34)[C@@H](c3ccc(Br)cc3)N2C(=O)CN1C1CCN(CC2CCCCC2)CC1`, for which the growth is -32.9% (active).

For `COc1ccc([C@H]2c3[nH]c4ccccc4c3C[C@H]3C(=O)N(C4CCN(Cc5c(Cl)cccc5Cl)CC4)CC(=O)N23)c(OC)c1`, the growth was 73.4%.

Regarding `NS(=O)(=O)c1ccc(Nc2nc(Nc3ccccc3)nc3nnc(SCC(=O)NC4CCCCC4)n23)cc1`, the growth was 83.7%.

Turning to `CCN(CC)c1cn(-c2ccc(S(N)(=O)=O)cc2)nn1`, the growth was 93.9%.

Take `O=[N+]([O-])c1cc(/C=N/Nc2nc(N/N=C/c3ccc(Cl)c([N+](=O)[O-])c3)nc(N3CCCCC3)n2)ccc1Cl`: the growth is 72.4%.

As for `CC(=O)Nc1cccc(Nc2nc(N[C@@H](C)c3ccccc3)c3ccccc3n2)c1`, the growth is 18.5%.

For `CCNC(=O)Oc1ccc(/C(=C(/C)c2ccccc2)c2ccc(OCCN3CCCCCC3)cc2)cc1`, the growth is 8.75% (active).

As to `COc1cc(/C=N/NC(=O)c2cn(C3CC3)c3c(OC)c(N4CC5CCCNC5C4)c(F)cc3c2=O)ccc1O` (stereo not drawn), the growth was 82.9%.

On to `CC(C)c1ccc(NCc2cn(-c3ccc(C(=O)O)cc3)nc2-c2cc(C(F)(F)F)cc(C(F)(F)F)c2)cc1`, for which the growth is 63.7%.

With `C[C@@H]1C[C@H]2C(=O)O[C@@H](C)C(NC(=O)[C@H](Cc3cc(F)cc(F)c3)NC(=O)Nc3ccc(Cl)cc3F)C(=O)N3CCC[C@H]3C(=O)N3CCCC[C@H]3C(=O)N[C@@H](CO)C(=O)N2C1` (stereo partly drawn), the growth is 17.5%.

For the compound `CC(=O)O[C@@H]1C(=O)N(c2cnccn2)[C@H]1c1ccccc1[N+](=O)[O-]`, the growth is 24.6%.

For `C=C1CC[C@@H]2[C@]3(C)COC(c4ccccc4)O[C@@H]3CC[C@@]2(C)[C@@H]1C/C=C1/C(=O)OC[C@H]1O` (stereo partly drawn), the growth is 83.7%.

As to `Nc1nc(-c2cccc([N+](=O)[O-])c2)c(N=Nc2cccc([N+](=O)[O-])c2)s1`, the growth is 34.5%.

For the compound `Nc1cc(F)ccc1NC(=O)c1ccc(NC(=O)C/C=C/c2cccnc2)cc1`, the growth was 66.4%.

`CCc1nn2c(C)cc(C)nc2c1Cc1ccc(/C=C/CN2CCN(CCOCCOCCN3CCN(C/C=C/c4ccc(Cc5c(CC)nn6c(C)cc(C)nc56)cc4)CC3)CC2)cc1`: the growth was -16.2% (active).

Regarding `COc1ccc(NC(=O)CSc2nnc(-c3ccc4nc(-c5ccccc5)[nH]c4c3)o2)cc1`, the growth was 101%.

Turning to `COc1ccc(N2C(=O)c3cc(Cl)ccc3NC2SCc2ccccc2)cc1` (stereo not drawn), the growth is 81.8%.

On to `O=C(CSc1nc2ccccc2c(=O)n1-c1ccccc1)Nc1ccc(-c2nc3ccc([N+](=O)[O-])cc3[nH]2)cc1`, for which the growth is 78.2%.

Regarding `CCCC(=O)NC(c1cccnc1)c1cc(C(C)(C)C)c2cccnc2c1O` (stereo not drawn), the growth is 16.2%.

Take `NC(N)=Nc1ccc(Oc2cccc(Nc3ccc(Cl)cc3)c2)cn1`: the growth was 27.3%.

On to `O=C(CN1CCN(c2cc(=O)[nH]c3ccc(F)cc23)CC1)Nc1ccc(Cl)cc1`, for which the growth was 72.6%.

`C=C(C=O)[C@@H]1CC[C@]2(C)[C@H](C(=O)C=C3[C@H]4C[C@](C)(C(=O)OC)CC[C@]4(C)CC[C@]32C)[C@@]1(C)CCC#N`: the growth is 7.53% (active).
